A short description of assay [1]: NCI Yeast Anticancer Drug Screen. Data for the rad50 strain (AID 155).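 Also: 0% = growth of vehicle-only cultures of the same strain.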 The conditions noted are these: S. cerevisiae rad50 strain growth inhibition, hits give high values; at 50.0 µM unless noted. A digest of the protocol: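 Growth of the mutant yeast was measured after compound exposure and referenced to vehicle-treated cultures.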
A short description of assay [2]: NCI Yeast Anticancer Drug Screen. Data for the mec2-1 strain (AID 157). As to conditions: S. cerevisiae mec2-1 strain, hits give high values; at 50.0 µM unless noted. The method, boiled down:
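Compounds were applied to mec2-1 yeast cells. Their growth was then compared with that of vehicle-treated cultures to give growth inhibition.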

Assay [3] is described as follows: NCI Yeast Anticancer Drug Screen. Data for the sgs1 mgt1 strain (AID 161).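 Also: 0% = growth of cultures given vehicle only.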 As to conditions: S. cerevisiae sgs1 mgt1 strain, hits give high values; at 50.0 µM unless noted. The method, boiled down:
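This yeast growth screen uses a strain with defined DNA-repair lesions; compound-treated growth is compared with vehicle-treated growth.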

Assay [4] in a line: NCI Yeast Anticancer Drug Screen. Data for the cln2 rad14 strain (AID 165).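 Also: 0% = growth equal to vehicle treated cultures.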 As to conditions: S. cerevisiae cln2 rad14 strain, hits give high values; at 50.0 µM unless noted. A digest of the protocol: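 Strain: cln2 rad14 yeast, altered in cell cycle control and DNA damage repair. Read-out: growth inhibition vs vehicle.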
Assay [5] can be described thus: NCI Yeast Anticancer Drug Screen. Data for the bub3 strain (AID 167). As to conditions: S. cerevisiae bub3 mutant strain, hits give high values; at 50.0 µM unless noted. The method, boiled down:
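Whole-cell yeast assay. The mutant strain was incubated with compounds, and growth inhibition was determined by comparison with vehicle-treated cells.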

Assay [6] is described as follows: NCI Yeast Anticancer Drug Screen. Data for the mlh1 rad18 strain (AID 175). The conditions noted are these: S. cerevisiae mlh1 rad18 strain growth inhibition, hits give high values; at 50.0 µM unless noted. A digest of the protocol:
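A repair-deficient yeast strain is exposed to test compound, and growth is scored relative to vehicle-treated controls.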

Several values for one entry are separate records, joined by “and”; a condition that tells them apart may be missing. Equal entries are not always repeated. This is part of a sample that, as a whole, favours compounds with a hit. Of some 79,000 tested, about 15% had one in any assay. Unmarked numbers belong to inactive results. Activity calls are given as the source filed them. Rule as the data show it: active = growth inhibition above about 70%; inactive = the rest.

Turning to `O=C1OC(C(O)C(O)CO)C(O)C1O` (stereo not given), the growth inhibition was 8.2% and -17.4% in assay [1]; 7.7% and -27.4% in assay [2]; 1.35% and -34.2% in assay [3]; -16.9% and -32.7% in assay [4]; 14.4% and -0.9% in assay [5]; -23.7% and -1.8% in assay [6].

Regarding `O=C1/C(=C/c2ccc(Cl)cc2)CCC1CN1CCOCC1` (stereo not given), the growth inhibition in assay [1] is 89.8% (active); in assay [2] it was 92.2% (active); in assay [3] it was 89.2% (active); in assay [4], 92.3% (active); in assay [5], 91.1% (active); in assay [6] it was 92% (active).

With `C=C1N(C=O)C(C)(C)N(O)C1(C)C`, the growth inhibition was 16.7% in assay [1]; 15.7% in assay [2]; 15.6% in assay [3]; 28.1% in assay [4]; 12.2% in assay [5]; 10.9% in assay [6].

As to `CCCCN1CCC(N)=NC1=O`, the growth inhibition is 10.1% in assay [1]; -24.9% in assay [2]; -9.1% in assay [3]; 9.2% in assay [4]; -5.6% in assay [5]; -4.15% in assay [6].

Regarding `Cc1ccc(SCC(O)=C2C(=O)CCCC2=O)cc1`, the growth inhibition is -11.4% in assay [1]; -12.3% in assay [2]; 15.1% in assay [3]; -0.45% in assay [4]; -2.25% in assay [5]; -7.45% in assay [6].

Consider `CC1=NCC23CC(=O)C4C(CCC5(C)CC(O)CCC45C)C2CCC13` (stereo not given), for which the growth inhibition in assay [1] was 0.85%; in assay [2] it was -0.95%; in assay [3] it was 7.6%; in assay [4] it was -36.6%; in assay [5] it was 20.4%; in assay [6], 1.9%.

On to `O=C(O)c1cc([N+](=O)[O-])cc([N+](=O)[O-])c1-c1ccccc1`, for which the growth inhibition was -10.4% in assay [1]; -2.6% in assay [2]; 6.2% in assay [3]; -13.4% in assay [4]; 44.6% in assay [5]; -10% in assay [6].

As to `CC1CC(C)OC(c2ccccc2Cl)O1` (stereo not given), the growth inhibition in assay [1] is 24.6%; in assay [2], 12.4%; in assay [3], 6.3%; in assay [4] it was -8.1%; in assay [5], 12.7%; in assay [6], 25%.

Take `CCSC(=O)C(F)(F)F`: the growth inhibition in assay [1] is -9.95%; in assay [2], -47.9%; in assay [3], -51.4%; in assay [4] it was -1.2%; in assay [5], -18.1%; in assay [6], -25.6%.

On to `O=S(=O)(NCCN1CCNC1=S)c1ccc(Cl)c(Cl)c1`, for which the growth inhibition in assay [1] was -55.5%; in assay [2], -12.7%; in assay [3] it was -3.25%; in assay [4] it was -16.7%; in assay [5], -6.2%; in assay [6], -6.6%.

Consider `Cc1sc2nc3n(c(=O)c2c1C)N=CN(c1ccc(Cl)cc1)C3`, for which the growth inhibition is 5.5% in assay [1]; 5.1% in assay [2]; 7.8% in assay [3]; -3.15% in assay [4]; 0.05% in assay [5]; -45.2% in assay [6].

Consider `COC(=O)C(=O)C(C(=O)OC)C(=O)C(=O)Nc1ccccc1C(N)=O` (stereo not given), for which the growth inhibition is -33.5% in assay [1]; -7.55% in assay [2]; -25.6% in assay [3]; -10.2% in assay [4]; -27.9% in assay [5]; -21.2% in assay [6].

For the compound `[Cu+2].[NH-]CC(=O)NC(Cc1ccccc1)C(=O)O.[NH-]CC(=O)NC(Cc1ccccc1)C(=O)O` (stereo not given), the growth inhibition was 30.9% in assay [1]; 2.4% in assay [2]; 10.6% in assay [3]; 17.5% in assay [4]; 0.9% in assay [5]; 10.6% in assay [6].

In the case of `CC1(C)N=C(N)N=C(N)N1CCCOc1ccc(N)cc1`, the growth inhibition in assay [1] was 33.2%; in assay [2] it was -4.65%; in assay [3], 11.8%; in assay [4] it was 5.2%; in assay [5], -3.55%; in assay [6] it was 1.1%.

Regarding `N#C/C(=C\c1c[nH]c2ccccc12)C(N)=O`, the growth inhibition in assay [1] is 13.6% and 2.05%; in assay [2], 5.15% and -7.45%; in assay [3], 7.3%; in assay [4] it was 18.8%; in assay [5] it was -7.3%; in assay [6], 22.5% and 5.8%.

With `COc1ccc(C)cc1NC(=O)OCCCl`, the growth inhibition in assay [1] is 3.1%; in assay [2] it was 2.35%; in assay [3] it was 2.65%; in assay [4], 5.95%; in assay [5], 11.1%; in assay [6] it was -5.3%.

`CN(C)P1(=O)N(c2ccccc2)P(=O)(N(C)C)N1c1ccccc1` (stereo not given): the growth inhibition in assay [1] was -11.5%; in assay [2], -32.1%; in assay [3], -17.1%; in assay [4] it was -1.55%; in assay [5] it was -19.4%; in assay [6], -34.7%.

For `Cc1ccccc1NS(=O)(=O)N1CCCCC1`, the growth inhibition was -11.8% in assay [1]; -24.4% in assay [2]; -4.3% in assay [3]; 18.9% in assay [4]; 22.1% in assay [5]; -5.65% in assay [6].

For the compound `Cc1ccc(OC(=O)Oc2ccc(C)cc2)cc1`, the growth inhibition in assay [1] was 18.8%; in assay [2], 1.9%; in assay [3], 4.35%; in assay [4] it was -6.9%; in assay [5] it was 7.05%; in assay [6], 18%.

Turning to `Cn1cnc([N+](=O)[O-])c1Sc1ncc[nH]1`, the growth inhibition was 1.3% in assay [1]; 3.1% in assay [2]; -3.05% in assay [3]; 16.4% in assay [4]; 9.7% in assay [5]; 2.8% in assay [6].
